# ERK EGF block – qHTS Assay for Inhibitors of the ERK Signaling Pathway using a Homogeneous Screening Assay; Stimulation with EGF | HEK293-V1b, EGF-stimulated phospho-ERK AlphaScreen | Potency, µM (series often up to 11.5 µM), without a hit: at the highest dose activity change, negative = inhibition, usual class: inhibitors | 0.41% of 130,000 active; active means well fitted inhibition curve with a large enough effect;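 further: plate controls were stimulated vehicle wells for no effect and unstimulated vehicle basal for full effect; nearly all actives have a fitted effect of over 55% in size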
#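 Phospho-ERK1/2 measured by AlphaScreen (SureFire) after 5 min 25 nM EGF stimulation of V1b-expressing HEK293 cells preincubated 30 min at 37C with titrated compounds; data scaled to DMSO and EGF controls, Hill-fitted AC50.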
# Starred values were filed as active, the others as inactive; ! = not confirmed by another sample; [ ] = dose if it differs, or a comment. Only a selection was taken, and hits are over-represented in it overall. Potency means the concentration at half of the fitted maximal effect.
SMILES,ERK EGF block
CC(C)CCNC(=O)c1cc(C(=O)c2cc(F)ccc2O)cn(CCC(C)C)c1=O,0%
CN1OCC2Cn3c(nc4ccccc43)C21 (centres undefined),4%[57.5 µM]
Cn1c(O)c(C(=Nc2ccccc2)SCc2ccc(Cl)cc2)c(=O)n(C)c1=O,1%[57.5 µM]
N#CC(C#N)=Cc1ccc(-c2ccccc2)o1,5%
CNC[C@H](O)c1ccc(O)c(OC)c1,15%[25.7 µM]
O=c1[nH]c(O)c(N=Nc2cc(C(F)(F)F)ccc2Cl)c(=O)[nH]1,-12%
CCC(C)C1O[C@]2(C=CC1C)CC1CC(C/C=C(\C)[C@H](OC3CC(OC)C(O[C@H]4CC(OC)[C@@H](O)C(C)O4)C(C)O3)[C@@H](C)/C=C/C=C3\COC4C(O)C(C)=C[C@H](C(=O)O1)[C@@]34O)O2 (some centres undefined),6%
CN1C2CCC1/C(=C/c1ccccn1)C(=O)/C2=C\c1ccccn1,14µM*
Cc1nn(C(C)(C)C)c(C)c1/C=N/OC(=O)Nc1ccc(Cl)c(Cl)c1,32µM*
CCCN1CCC[C@@H]2Cc3[nH]ncc3C[C@H]21,1%
COc1ccc2c(c[n+](C)c3c4cc5c(cc4ccc23)OCO5)c1OC,13µM*
NC(N)=N/N=C/c1ccc(N2CCOCC2)cc1,-3%
Cc1ccsc1C(=O)C1CCCN(Cc2cnc(N(C)C)s2)C1 (centres undefined),-2%
C=C(C)[C@H]1CN[C@H](C(=O)O)[C@@H]1CC(=O)O,-9%
O=C1NC(=O)N(Cc2ccccc2)C(=O)/C1=C/c1cnc(-c2ccccc2)nc1,0%
CC1Oc2cc3c(-c4c(O)cc(O)c5c(O)c6c(cc45)OC(C)C(C)C6=O)c(O)cc(O)c3c(O)c2C(=O)C1C (centres undefined),16µM*
Cc1cccc(C)c1OC(=O)Cc1ccccc1,-1%
CCOC(=O)C1(CCc2ccccc2)CCN(Cc2cccc3c2OCO3)CC1,-2%[57.5 µM]
c1cnc(N2CC3(CCNCC3)C2)nc1,-5%
O=c1c2ccccc2nc(CNCc2ccco2)n1-c1ccc(F)cc1,6%
O=C1C(Cl)=C(Cl)C(=O)C(Cl)=C1Cl,10µM*
Cc1c(N=Nc2c(O)n(-c3ccc(Br)cc3)c(=O)[nH]c2=O)c(=O)n(-c2ccccc2)n1C,1%[57.5 µM]
O=C(COC(=O)Cc1ccccc1)Nc1ccc(Cl)cn1,-1%
O=C1NC(=O)C(=Cc2coc3ccccc3c2=O)C(=O)N1,-10%
C=CCNC(=S)Nc1ccc(OC(=O)Nc2ccc(Cl)c(Cl)c2)cc1,-16%[57.5 µM]
SMILES,ERK EGF block
C=C1C(=O)O[C@@H]2C[C@@H](C)[C@@H]3C=CC(=O)[C@@]3(C)[C@@H](OC(=O)CC(=O)O[C@H]3[C@@H]4C(=C)C(=O)O[C@@H]4C[C@@H](C)[C@@H]4C=CC(=O)[C@]43C)[C@H]12,4.5µM*
COc1ccc2c(c1)c(CCN)c(C)n2Cc1ccccc1,-16%[57.5 µM]
C=CCn1c(O)c(C(C)=NCCc2c[nH]c3ccccc23)c(=O)[nH]c1=O,0%[57.5 µM]
CC/C=C\C/C=C\C/C=C\C/C=C\C/C=C\CCCC(=O)NCC(=O)O,3%
CCC1(c2ccc(N)cc2)CCC(=O)NC1=O (centres undefined),15%
C=C1CC2C(CC[C@]3(C)C(=O)CCC23)[C@]2(C)C=CC(=O)C=C12 (some centres undefined),16%
O=C1NC(=S)NC(=O)C1=Cc1cccc2cc3ccccc3cc12,28µM*
O=C1NC(=O)N(CCc2ccc(F)cc2)C(=O)/C1=C\C=C\c1ccccc1,-9%
COc1cccc([C@@]2(O)CCCC[C@@H]2CN(C)C)c1,3%[57.5 µM]
CCn1cc(C(=O)O)c(=O)c2ccc(C)nc21,-12%[57.5 µM]
CNC(=O)O/N=C(/C)SC,29%
CN1CCN(c2nc(N)c(Br)c(Cl)n2)CC1,-3%[57.5 µM]
CCC12C=CCN3CCC4(c5ccc(OC)cc5N(C)C4[C@@](O)(C(=O)OC)C1OC(C)=O)C32 (some centres undefined),41%
O=c1[nH]c2ccccc2n1C1CCN(CCCC(c2ccc(F)cc2)c2ccc(F)cc2)CC1,25µM*!
CN1CC(CO)=C[C@H]2c3cccc4[nH]cc(c34)C[C@H]21,15%
Fc1cccc(C2NCCc3[nH]cnc32)c1 (centres undefined),0%
O=CN1CC2CC(C1)c1cccc(=O)n1C2 (centres undefined),1%
CCOP(=O)(OCC)C(NC(=O)Cc1ccccc1)C(Cl)(Cl)Cl (centres undefined),1%
CN(C)c1ccc(C=C2C(=O)NC(=S)NC2=O)cc1[N+](=O)[O-],4%
CCC(=O)CC(c1ccccc1)c1c(O)c2ccccc2sc1=O (centres undefined),3%
Cc1cc(C=C2C(=O)NC(=S)NC2=O)c(C)n1-c1ccc2c(c1)OCO2,4%
CN1CCN(c2ccc(C(N)=O)cc2[N+](=O)[O-])CC1,7%
CC1(C)C[C@H]2C=C(C=O)[C@]3(C=O)C[C@]3(C)[C@H]2C1,10µM*
CCCCOCCCN1C(C)=CC(=C2C(=O)NC(=S)NC2=O)C=C1C,3%[57.5 µM]

# Screening data: PubChem, National Center for Advancing Translational Sciences (NCATS)
